Screens from PubChem BioAssay.
Only some compounds are listed: those with a hit (about 10% of all), similar ones and a draw of the others.
VDR inhibitor – vitamin D3 receptor (human) inhibition; P11473; VDR-SRC2-3 peptide fluorescence polarization, 2 h; Potency, µM, without a hit: max response, negative = inhibition, hits mostly inhibitors; 400,000 tested, 0.93% active; AID 504847; further: potency means the concentration at half of the fitted maximal effect
Target sequence (P11473 whole entry, looked up): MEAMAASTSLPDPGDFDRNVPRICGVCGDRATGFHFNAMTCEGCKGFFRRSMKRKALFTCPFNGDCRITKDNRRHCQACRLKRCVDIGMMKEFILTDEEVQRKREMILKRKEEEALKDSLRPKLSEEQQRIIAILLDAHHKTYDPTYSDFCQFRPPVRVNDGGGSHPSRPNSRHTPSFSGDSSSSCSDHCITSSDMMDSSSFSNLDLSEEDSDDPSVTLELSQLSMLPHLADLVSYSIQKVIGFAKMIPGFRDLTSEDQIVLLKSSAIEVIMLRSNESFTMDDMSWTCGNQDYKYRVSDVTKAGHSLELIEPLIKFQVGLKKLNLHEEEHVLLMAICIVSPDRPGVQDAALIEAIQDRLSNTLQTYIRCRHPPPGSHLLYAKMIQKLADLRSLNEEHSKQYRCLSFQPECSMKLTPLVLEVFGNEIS
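Signal is fluorescence polarization, reporting how far test compounds block the interaction of VDR with the SRC2-3 coregulator peptide after a 2 h room-temperature incubation.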
PLK1 PBD inh – PLK1 (human) polo-box domain binding inhibition | Potency, µM, without a hit: max response, negative = inhibition, most hits filed as inhibitors | AID 720504 | P53350 | Plk1 PBD binding of FITC phosphopeptide, fluorescence polarization | 360,000 tested, 2.8% active; further: potency means the concentration at half of the fitted maximal effect; series mostly up to about 57 µM; nearly all actives have a fitted effect of over 65% in size
Sfp PPTase inh – blocks B. subtilis Sfp PPTase activity; Q9F4F7; Biochemical Sfp PPTase activity, qHTS; Potency, µM, for the others: largest response in the series, negative = inhibition, usual class: inhibitors; 310,000 tested, 3.5% active;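 further: the enzyme is Sfp with the accession as filed and its product quenches rhodamine fluorescence; potency means the concentration at half of the fitted maximal effect; 0% = enzyme reaction without inhibitor and -100% = no enzyme wells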
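Reaction rates are the 30-min fluorescence difference (ex 525, em 598 nm) in wells containing 15 nM Sfp, 5 uM rhodamine-CoA and 12.5 uM BHQ-2-YbbR at pH 7.6 with 10 mM MgCl2.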
MmCpn inh – blocks the Methanococcus maripaludis chaperonin Mm-Cpn | AID 504842 | 330,000 tested, 0.031% active | Potency, µM (doses to about 76.9 µM), without a hit: at the highest dose activity, negative = inhibition, actives largely listed as inhibitors | purified Mm-Cpn ATPase, ADP Transcreener TR-FRET; further: potency means the concentration at half of the fitted maximal effect; nearly all actives have a fitted effect of over 80% in size
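Eu-cryptate anti-ADP/ADP-d2 competition gives a ratio inversely related to ADP. Enzyme at 25 nM was pre-exposed to compound for 10 min, then given 10 uM ATP for 30 min, 37°C throughout.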
G9a inh – G9a (human) methyltransferase inhibition. Q96KQ7. G9a H3K9 monomethylation, AlphaScreen, 2 h. AID 504332. 350,000 tested, 8.8% active. Potency, µM (highest dose often 102 µM), for the others: at the top dose activity, negative = inhibition, actives largely listed as inhibitors; further: potency means the concentration at half of the fitted maximal effect; nearly all actives have a fitted effect of over 75% in size
Target sequence (Q96KQ7 913-1193 limits assumed): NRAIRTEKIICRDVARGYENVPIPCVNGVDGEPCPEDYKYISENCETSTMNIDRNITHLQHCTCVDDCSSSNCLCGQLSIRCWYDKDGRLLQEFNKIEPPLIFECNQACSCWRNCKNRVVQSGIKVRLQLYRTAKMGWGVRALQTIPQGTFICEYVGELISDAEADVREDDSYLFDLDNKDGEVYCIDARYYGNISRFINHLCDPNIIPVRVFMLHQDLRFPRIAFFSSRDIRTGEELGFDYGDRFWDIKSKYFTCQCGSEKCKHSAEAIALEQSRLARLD
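Methyltransferase reactions run at room temperature for 2 h (20 nM enzyme, 500 nM biotin-H3K9 peptide, 20 uM SAM) after a 15 min compound preincubation; product detected by AlphaScreen beads and anti-H3K9me1 antibody.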
CCT chaperon mod – modulators of cytosolic chaperonin (CCT/TRiC) activity | 360,000 tested, 0.3% active | activity change, % (test concentration not listed), hits read low | purified chaperonin ATPase assay, HTRF ADP detection, 30 min; in the data active means activity change below about -30%
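Nucleotide hydrolysis assay: TRiC at 20–40 nM final (set by batch activity) with 10 uM ATP, 30 min at 37 °C, in presence of 76 uM compound. Detection by competitive ADP HTRF, 30 min ambient.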
Active calls of the source: *; [ ] = remark or other dose. Unless noted, the call rests on the fitted dose curve; in most records, active means well fitted curve in the direction sought with a large enough effect; inconclusive means small, poorly fitted or top-dose-only effect, or another doubt; inactive means no such curve, though single readings can be large; an effect the other way counts as inactive or inconclusive. Unless noted, on the % scale 0 is the no-effect control and ±100 the full control effect.

Screening CC(=O)OCC(=O)[C@]1(O)C(C)CC2C3CCC4=CC(=O)C=C[C@@]4(C)[C@]3(F)C(O)C[C@@]21C (stereo partly drawn) returned VDR inhibitor -2.4%, Sfp PPTase inh 10.8% and G9a inh 1.5%[2.33 µM].
Screening Cc1ccc(CN2CCNC(=O)C2CC(=O)N(C)CCc2ccccc2)cc1 (stereo not drawn) returned VDR inhibitor -3.1%, PLK1 PBD inh -10.9%, Sfp PPTase inh 18.5%, MmCpn inh 0.8%, G9a inh -1.4% and CCT chaperon mod -0.3.
For COC(=O)c1ccccc1NC(=O)c1noc2c1CCC2 the results were VDR inhibitor 17.0%, PLK1 PBD inh inconclusive, Sfp PPTase inh inconclusive, MmCpn inh -2.4%, G9a inh 44.7µM* and CCT chaperon mod 1.1.
O=[N+]([O-])c1cc(S(=O)(=O)C(F)(F)F)ccc1N1CCN(c2ccccc2)CC1 was read as VDR inhibitor -15.4%, PLK1 PBD inh -0.4%, Sfp PPTase inh 1.7%, MmCpn inh -0.8%, G9a inh 20µM* and CCT chaperon mod -20.4.
Screening COc1cc(/C=C2\SC(=S)N(NS(=O)(=O)c3ccccc3)C2=O)ccc1O returned VDR inhibitor -11.8%, PLK1 PBD inh 24.9%, Sfp PPTase inh 18.4%, MmCpn inh -12.3%, G9a inh 39.8µM* and CCT chaperon mod -1.3.
`O=C(NNc1cccc(Cl)n1)Nc1ccc(Cl)cc1` gave VDR inhibitor -11.7%, PLK1 PBD inh -14.9%, Sfp PPTase inh -1.2%, MmCpn inh 0.9%, G9a inh inconclusive and CCT chaperon mod -0.7.
O=C1/C(=C\c2cc([N+](=O)[O-])ccc2O)SC(=S)N1Cc1ccc(Cl)cc1 was read as VDR inhibitor inconclusive, PLK1 PBD inh -11.9%, Sfp PPTase inh inconclusive, MmCpn inh -1.6%, G9a inh 20µM* and CCT chaperon mod -1.4.
For CNc1nc(NC#N)nc(SC)n1 the results were VDR inhibitor inconclusive, PLK1 PBD inh 29.9µM*, Sfp PPTase inh -3.0%, MmCpn inh -1.1%, G9a inh -6.2% and CCT chaperon mod 0.6.
`COc1ccc2[nH]c3c(c2c1)CCNC3(C)CCc1ccc(Cl)nc1` (stereo not drawn) gave VDR inhibitor inconclusive, PLK1 PBD inh inconclusive, Sfp PPTase inh 10.0%, MmCpn inh -2.1%, G9a inh -50.3% and CCT chaperon mod -30.7*.
Screening NS(=O)(=O)c1ccc(NC(=O)CN2CCCN(S(=O)(=O)c3ccc(F)cc3)CC2)cc1 returned VDR inhibitor -2.1%, PLK1 PBD inh -14.9%, Sfp PPTase inh -1.7%, MmCpn inh 1.3%, G9a inh -36.7% and CCT chaperon mod -23.6.
Oc1ccc(/C=N/N2CCN(C3c4ccccc4-c4ccccc43)CC2)cc1O was read as VDR inhibitor -0.9%, PLK1 PBD inh -4.5%, Sfp PPTase inh 56.2µM*, MmCpn inh 3.0% and CCT chaperon mod -0.1.
NS(=O)(=O)c1ccc(NC(=S)N2CCN(S(=O)(=O)c3ccc(F)cc3)CC2)cc1 was read as Sfp PPTase inh -19.9%, MmCpn inh 0.7% and G9a inh -48.4%[59 µM].
Screening CNC1=CN=C(c2ccccc2)c2cc(Cl)ccc2N1 returned VDR inhibitor -15.0%, Sfp PPTase inh 22.3% and G9a inh 4.1%[59 µM].
`COc1ccc(-n2c(Cc3cccn3C)nnc2SCC(=O)Nc2cccc(NC(C)=O)c2)cc1` gave VDR inhibitor -1.7%, PLK1 PBD inh -1.0%, Sfp PPTase inh -8.5%, MmCpn inh -1.3%, G9a inh 25.4%[2.33 µM] and CCT chaperon mod -0.1.
Screening COCCN(C(=O)CSc1nnc(-c2cccs2)n1N)c1c(N)n(Cc2ccccc2)c(=O)[nH]c1=O returned VDR inhibitor -14.5%, PLK1 PBD inh 5.1%, Sfp PPTase inh 24.4%, MmCpn inh 0.6%, G9a inh 56.2µM* and CCT chaperon mod -1.1.
For Cn1cccc1CC(=O)N/N=C/c1ccc([N+](=O)[O-])cc1 the results were VDR inhibitor -4.1%, PLK1 PBD inh -4.1%, Sfp PPTase inh -5.7%, MmCpn inh -1.4%, G9a inh 50.1µM* and CCT chaperon mod -10.1.
O=[N+]([O-])c1ccc(S(=O)(=O)NCC(c2cccnc2)N2CCc3ccccc3C2)cc1 (stereo not drawn) was read as VDR inhibitor -22.9%, PLK1 PBD inh -6.4%, MmCpn inh 1.1%, G9a inh 50.1µM* and CCT chaperon mod -1.8.
O=C(O)COc1ccc(C=C2SC(=S)N(c3ccccc3)C2=O)cc1 was read as VDR inhibitor -12.2%, PLK1 PBD inh -9.6% and CCT chaperon mod -0.2.
Screening COCCNC(=O)Cc1c(C)c2c(cc(C)c3c(C(C)(C)C)coc32)oc1=O returned VDR inhibitor -5.1%, PLK1 PBD inh -7.5%, Sfp PPTase inh -7.0%, MmCpn inh -2.0%, G9a inh -17.5% and CCT chaperon mod -2.9.
Screening C=CCN1C(=O)C2(NNc3ccccc3O2)c2ccccc21 (stereo not drawn) returned VDR inhibitor 1.6%, PLK1 PBD inh 12.0%, Sfp PPTase inh inconclusive, MmCpn inh 0.6%, G9a inh 15.8µM* and CCT chaperon mod 0.8.
CCN(CC)S(=O)(=O)c1ccc2c(c1)N(CC(=O)N1CCN(c3ccc(Cl)cc3)CC1)C(=O)CO2 was read as VDR inhibitor 2.9% and G9a inh 6.5%[59 µM].
Screening Cc1cc(N2CCN(C)CC2)nc2ccc(NC(=S)NCCC(C)C)cc12 returned VDR inhibitor -1.1%, PLK1 PBD inh inconclusive, Sfp PPTase inh 4.2%, MmCpn inh 1.9%, G9a inh 50.1µM* and CCT chaperon mod -1.5.
`O=C(CCNC(=O)N1CC(=O)Nc2ccccc21)NCc1ccccc1` gave PLK1 PBD inh 3.8% and CCT chaperon mod 0.0.
Screening COC(=O)NC(CC(C)=O)c1ccc(Cl)cc1 (stereo not drawn) returned Sfp PPTase inh 15.1%.
Screening CC(C)CN1CCC(=O)N(C(CSc2ccc(Br)cc2)Cc2ccccc2)CC1 (stereo not drawn) returned VDR inhibitor -5.8% and Sfp PPTase inh -15.0%.
For COc1cccc(Cn2c(=S)[nH]c3ccc(N4CCOCC4)cc3c2=O)c1 the results were VDR inhibitor -15.8%, PLK1 PBD inh -3.3%, Sfp PPTase inh -17.2%, MmCpn inh -6.4%, G9a inh 6.6%[12.7 µM] and CCT chaperon mod -1.0.
`O=S(=O)(Nc1cccc2ccccc12)c1ccccc1` gave VDR inhibitor 3.7%, PLK1 PBD inh 2.9%, Sfp PPTase inh 10.3%, MmCpn inh 1.5% and CCT chaperon mod 0.5.
